Rows were chosen to be rich in hits. Some 2.7% of all compounds tested hit in one or more screens of this group.
rCAG binder: r(CAG) repeat RNA binding. TO-PRO-1 dye displacement fluorescence. inhibition, % at 3 µM. 370,000 tested, 1.3% active;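 active = inhibition above the plate cutoff, the mean of all test compounds on that plate plus 3 SD, cut at about 35% in these data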;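 note: 0% = DMSO alone and 100% = 100 µM mitoxantrone as full dye displacement; higher means more dye released from RNA so lower well fluorescence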
NadD inh: inhibitors of Staphylococcus aureus NadD; inhibition, % at 20 µM; purified NadD enzyme, colorimetric absorbance read-out; 360,000 tested, 0.78% active; AID 602399; in the data active = inhibition above about 26%
bovine MsrA act: bovine methionine sulfoxide reductase A activation; purified bovine MsrA, absorbance read-out; activation, % at 10.6 µM; 360,000 tested, 0.3% active; in the data active = activation above about 7.5%;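 note: 0% = vehicle and 100% = reference activator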
MsrA inhibitor: bovine MsrA inhibition | purified bovine MsrA, absorbance read-out | inhibition, % at 15.5 µM | 360,000 tested, 0.75% active | AID 651718; in the data active = inhibition above about 4.5%;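 note: 0% = vehicle wells with enzyme and 100% = reference inhibitor wells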
rCAG bind conf: r(CAG) RNA repeat binding, confirmation; shares compounds with rCAG binder; inhibition, % at 3 µM; 4,300 tested, 70% active; TO-PRO-1 dye displacement fluorescence; AID 652065;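 active = inhibition above a per-plate cutoff, the mean inhibition of sample wells plus 3 SD, cut at about 35% in these data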;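 note: loss of TO-PRO-1 fluorescence as compound displaces dye from 1x1 AA loop RNA; 0% = DMSO only wells and 100% = 100 µM mitoxantrone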
DNA CAG counter: DNA CAG dye complex inhibition counter-screen; 4,300 tested, 94% active; inhibition, % at 3 µM; shares compounds with rCAG binder; d(CAG) DNA oligo TO-PRO-1 dye displacement, fluorescence;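 active = inhibition above its plate's cutoff, the mean test-well inhibition plus 3 SD, cut at about 4.8% in these data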;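 note: 0% = DNA dye mix with DMSO and 100% = 100 µM mitoxantrone; hits displace the dye from DNA and so lower well fluorescence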
dCAG dye DR: counter-screen for rCAG binders: inhibitors of DNA CAG TO-PRO-1 complex. 250 tested, 20% active. IC50, µM. shares compounds with rCAG binder. DNA CAG/GTC duplex TO-PRO-1 dye displacement fluorescence; in the data active = IC50 below about 10 µM
* = called active by the depositor; i = inactive; · = no result shown.

SMILES	rCAG binder	NadD inh	bovine MsrA act	MsrA inhibitor	rCAG bind conf	DNA CAG counter	others
CC(C)C(OC(=O)CN1C(=O)c2ccccc2C1=O)C(=O)NC1CCCCC1 (stereo unspecified)	-4	-2	-12	1	·	·
NS(=O)(=O)c1ccc(N/N=C/c2ccc(O)c(O)c2O)c([N+](=O)[O-])c1	55*	9	-8	2	76*	38*
CN(C)S(=O)(=O)c1cccc(C(=O)Nc2cc3c(cc2C(=O)O)OCCCO3)c1	39*	-5	-1	3	29	5.2*
COc1cccc(-n2c(C)cc(/C=C3/C(=N)N4C(=NC3=O)SN=C4S(C)(=O)=O)c2C)c1	65*	20	-4	2	79*	50*
CC/C(=N/NC(=O)CNc1ccc(Cl)cc1C)c1ccccc1	3	-3	-4	0	·	·
CC1CN(S(=O)(=O)c2ccc(NC(=O)c3cc(-c4ccccc4O)n[nH]3)cc2)CC(C)O1 (stereo unspecified)	37*	3	-9	-1	28	14*
O=C(CC1S/C(=N/N=C/c2c[nH]c3ccccc23)NC1=O)Nc1ccccc1 (stereo unspecified)	60*	2	-6	4	45*	15*
C[C@H](CCCCC1(C)OCCO1)CCC(=O)N(c1ccccc1)c1ccccc1	1	·	·	·	·	·
NS(=O)(=O)c1cccc(Nc2nc3ccccc3nc2NS(=O)(=O)c2ccc(Cl)cc2)c1	90*	8	-1	1	89*	68*
CC(C)CNc1cc(Cl)c(S(=O)(=O)NCC(C)C)cc1C(=O)O	37*	3	-3	2	19	1
COc1cc(-n2c(C)nc3cc(C(=O)N4CC(C)CC(C)C4)ccc32)cc(OC)c1OC (stereo unspecified)	-1	·	·	·	·	·
O=C(Nc1ccccc1C(=O)O)c1cc(S(=O)(=O)NCc2ccccc2)ccc1Cl	49*	-4	-3	0	39*	6.5*
Cc1cc(C)cc(N2CN=c3s/c(=C\c4ccco4)c(=O)n3C2)c1	3	10	-8	3	·	·
CCOc1cc(C(=S)N2CCN(C)CC2)ccc1OCC(=O)N1CCCC1	-3	0	-4	0	·	·
CC1CCCN(C(=O)c2cccc(S(=O)(=O)Nc3cc(C(F)(F)F)ccc3Cl)c2)C1 (stereo unspecified)	62*	9	-3	-1	60*	27*
Cc1cc(=O)oc(C)c1C(=O)NCCNC(=O)c1c(C)cc(=O)oc1C	2	-6	5	1	·	·
N#C/C(=C\c1ccccc1OCc1ccc(C(=O)O)cc1)c1ccccc1	35*	-3	-7	0	30	5.3*
C=C(C)C(O)Cc1c(OC)ccc(C(=O)/C=C/c2ccc(O)cc2)c1O (stereo unspecified)	13	-3	-10	1	·	·
COc1ccc(/C=C(/C#N)C(=O)Nc2cccc([N+](=O)[O-])c2)cc1C(=O)O	11	-4	-9	1	·	·
N#C/C(=N\Nc1ccc(S(=O)(=O)N2CCc3ccccc32)cc1)C(N)=S	85*	23	-7	1	62*	27*
Cc1ccc(Nc2nc(-c3ccccc3)cs2)nc1	47*	4	-2	-1	4	1
O=C(Nc1cccc(S(=O)(=O)Nc2ccc(Cl)cc2)c1)c1ccc(Cl)nc1	30	-1	-3	0	·	·
CN(C)c1ccc(/C=C2\CCC/C(=C\c3ccccc3)C2=O)cc1	8	1	-4	1	·	·
COc1ccccc1/C=C1/SC(=S)N(CCC(=O)Nc2cccnc2)C1=O	8	9	-2	0	·	·
N#CC1=C2SCN(Cc3ccco3)CN2C(=O)CC1c1ccccc1F (stereo unspecified)	·	2	0	·	·	·
SMILES	rCAG binder	NadD inh	bovine MsrA act	MsrA inhibitor	rCAG bind conf	DNA CAG counter	others
Cc1ccc(S(=O)(=O)N2[C@@H](c3ccc(F)cc3)C(C(=O)O)=CC[C@H]2c2cccs2)cc1	43*	2	-2	1	37*	9.9*
O=C(COC(=O)c1ccc(Sc2ncn[nH]2)c([N+](=O)[O-])c1)Nc1ccc(Cl)c(Cl)c1	64*	·	·	·	46*	14*
COc1ccc(CN(CC#Cc2ccc(C)cc2)C(N)=NC(=O)CCc2ccccc2)c(OC)c1	4	·	·	·	·	·
Brc1ccc(-n2cccc2/C=N/n2cnnc2)cc1	-3	-2	-5	3	·	·
O=C(Nc1cccc(C(=O)O)c1)/C(=C/c1cccc([N+](=O)[O-])c1)NC(=O)c1cccc(Br)c1	47*	4	-9	0	22	4.8*
Cc1cccc(N2NC(=O)/C(=C/c3ccc(-c4ccc(Cl)c(C(=O)O)c4)o3)C2=O)c1	20	7	-2	0	·	·
O=C(NCCc1ccc(C(F)(F)F)cc1)C1CC(=O)N(Cc2ccccc2)C1 (stereo unspecified)	-1	-2	0	0	·	·
CNC(=S)Nc1cc(S(=O)(=O)Nc2cc(Cl)ccc2Cl)ccc1N1CCCC1	37*	18	-2	1	43*	19*
CN(C)c1ncnc2c1ncn2C1CCCO1 (stereo unspecified)	2	4	-3	0	·	·
CCOc1ccc(/C=C(\C(=O)O)c2ccc(S(=O)(=O)N3CCCCC3)s2)cc1OC	38*	0	-7	1	35*	10*
O=C(O)c1c2c(nc3ccc(S(=O)(=O)N4CCC(C(=O)NCc5ccccc5Cl)CC4)cc13)CCCC2	39*	-2	-2	1	36*	9.5*
COc1ccc(Cl)cc1N1C(=O)CN(Cc2cc(OC)c(OC)c(OC)c2)C1=S	3	-1	-2	0	·	·
COc1ccccc1NC(=O)c1ccc(NS(=O)(=O)c2c(C)noc2C)cc1	12	-8	-4	0	·	·
Cc1ccccc1Oc1ccc(NC(=O)C2CC=CCC2C(=O)O)cc1 (stereo unspecified)	3	-2	-7	0	·	·
C/C(=N\Nc1ccccc1[N+](=O)[O-])c1ccccc1O	3	2	-10	1	·	·
O=C(O)C(c1ccccc1)N1C(=O)/C(=C\c2ccc(-c3ccc(Br)cc3)o2)SC1=S (stereo unspecified)	34	15	0	0	·	·
CCOC(=O)C1(C(=O)OCC)Cc2c([nH]c3ccccc23)[C@]2(N1)C(=O)N(C)c1ccc(Br)cc12	3	·	·	·	·	·
Cc1ccc(S(=O)(=O)Nc2nc(-c3ccccc3)cs2)cc1	40*	-1	-2	1	26	6.1*
S=c1[nH]nc(Cc2sc(-c3ccccc3)nc2-c2ccccc2)o1	61*	2	-1	1	47*	17*
Cc1noc(NS(=O)(=O)c2ccc(N/C=C\C(=O)c3ccc(Br)cc3)cc2)c1C	75*	2	-4	3	74*	39*
